Chronic BCR inh – blocks chronic active B-cell receptor signaling; ABC-DLBCL IkBa-CBG/CBR reporter, luminescence ratio, 4 h; Potency, µM (doses to about 46.1 µM), for the others: at the top dose activity change, negative = inhibition, actives largely listed as inhibitors; 340,000 tested, 0.05% active; active means well fitted inhibition curve with a large enough effect in the signal ratio, with a control signal flat, not every such curve was filed as active; inconclusive means small, poorly fitted or top-dose-only effect, or effect the other way, or a change in a side signal; the % refers to the signal ratio;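 further: potency means the concentration at half of the fitted maximal effect; plate controls were basal doxycycline-induced cells for no effect and cells given 10 µM MG132 for full effect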
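Compounds up to 46 uM were incubated four hours with TMD8 cells whose green CBG68 luciferase is fused to IkappaBalpha; red CBR luminescence normalised the signal, and concentration-effect curves were fitted to fusion, red and ratio data.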
MCF10A rerep – induces DNA re-replication in MCF 10a normal breast cells; AID 624296; Potency, µM (top dose mostly 46.1 µM), without a hit: at the highest dose activity, positive = re-replication, hits mostly activators; MCF 10A DNA re-replication, Hoechst nuclear intensity, 48 h; 350,000 tested, 2.9% active; further: potency means the concentration at half of the fitted maximal effect; % of control where 0% means no effect; nearly all actives have a fitted effect of over 50% in size
IL-1B inflam inh – inhibitors of inflammasome signaling (IL-1 beta secretion) | THP-1 LPS/ATP IL-1B secretion, AlphaLISA, 16 h; hits give low values | activity change, % at 57.5 µM | 360,000 tested, 4.7% active | AID 743279; in the data active means activity change below about -50%; inconclusive means mostly about -30% to -49%; further: on the % scale 0 is the no-effect control and ±100 the full control effect
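Secreted IL-1B measured by AlphaLISA bead assay after 16 h compound exposure of THP-1 cells; compounds (final up to 57.5 uM) added 1 h before LPS (250 ng/mL) and ATP (1.25 mM) stimulation; lower signal means less secretion.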
TDP1 cell noCPT – qHTS for Inhibitors of human tyrosyl-DNA phosphodiesterase 1 (TDP1): qHTS in cells in absence of CPT; DT40 Tdp1-/- hTDP1 cells, no CPT, ATP luminescence, 48 h; Potency, µM (titrated, usually from 46.2 µM), for inactives: top-dose activity change, negative = growth inhibition, hits mostly inhibitors; 420,000 tested, 15% active; further: potency means the concentration at half of the fitted maximal effect; on the % scale 0 is the no-effect control and ±100 the full control effect; nearly all actives have a fitted effect of over 55% in size
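Growth of hTDP1-complemented DT40 Tdp1-knockout cells is measured by ATP luminescence after at least 48 hr compound exposure at 37 °C, with DMSO substituting for the 20 nM CPT used in the parallel screen.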
DT40 TDP1 CPT – DT40-hTDP1 cell growth loss with CPT | chicken DT40 Tdp1-/-;hTDP1 cells + 20 nM CPT, ATP luminescence, 48 h | Potency, µM (series often up to 46.2 µM), inactives show at the highest dose activity change, negative = growth inhibition, actives largely listed as inhibitors | 420,000 tested, 12% active | AID 686979; further: potency means the concentration at half of the fitted maximal effect; on the % scale 0 is the no-effect control and ±100 the full control effect; nearly all actives have a fitted effect of over 55% in size
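Chicken DT40 Tdp1-/- cells stably complemented with human TDP1 were seeded at 400 cells/well in medium containing 20 nM camptothecin, exposed to pin-transferred compounds, and grown at 37 °C for at least 48 hr. Viability was read as ATP luminescence.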
SW480 rereplic – inducers of DNA re-replication in SW480 colon cancer cells; SW480 DNA re-replication, Hoechst DNA content imaging, 48 h; Potency, µM (top dose mostly 46.1 µM), inactives show top-dose re-replication activation, most hits filed as activators; 340,000 tested, 1.8% active; AID 624297; further: potency means the concentration at half of the fitted maximal effect; % of control where 0% means no effect; nearly all actives have a fitted effect of over 55% in size
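Readout is total intensity of Hoechst-stained nuclei, excited at 405 nm and collected at 500-530 nm. Compound treatment lasted 48 hr at 37 C in 5% CO2 before staining.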
* hit, by the source's call; ? = inconclusive; . = not tested or not shown; ! = not active in a repeat; [ ] = remark or other dose. A selection: hits, their analogues and other compounds. The true share with any hit is near 19%. Unless noted, the call rests on the fitted dose curve; in most records, active means well fitted curve in the direction sought with a large enough effect; inconclusive means small, poorly fitted or top-dose-only effect, or another doubt; inactive means no such curve, though single readings can be large; an effect the other way counts as inactive or inconclusive.

SMILES | Chronic BCR inh | MCF10A rerep | IL-1B inflam inh | TDP1 cell noCPT | DT40 TDP1 CPT | SW480 rereplic
Cc1c(Cl)cccc1NC(=O)C(=O)NCCc1csc(-c2ccc(C(F)(F)F)cc2)n1 | . | . | . | -25% | -3% | .
Cc1ccc(S(=O)(=O)NCc2cccnc2)cc1C | 5% | -1% | 34 | -14% | -20% | -3%
CC1C2=C(CC(C)(C)CC2=O)NC2=C1C(=O)CC(C)(C)C2 | 5% | 5.8µM* | -5 | 3% | 2% | -106%
CCN1C(=O)[C@H]2[C@@H](c3ccc(-c4ccc(Cl)c(Cl)c4)cc3)N[C@@](C)(C(=O)OC)[C@H]2C1=O | -4% | 15% | -25 | 8.2µM* | 8.2µM* | 26%
CN(C)C(=O)N1CCC(C(=O)NC2CCCCCCC2)CC1 | 10% | ? | 24 | -11% | -2% | 8.2µM*
COc1ccc(-c2cc(NC=O)c3ncc(-c4cnn(C)c4)n3c2)cc1 | . | . | 0 | ? | ? | .
Cc1ccc(S(=O)c2ccc(NC(=O)C3CC3)cc2C#N)cc1 (centres undefined) | -3% | -9% | 15 | 23µM* | 18µM* | -13%
O=C(Nc1ccc(Cl)cc1Cl)C1=Cc2ccccc2OC1 | ? | 16% | 4 | -17% | -20% | -3%
CCOc1ccc(S(=O)(=O)N(C(=O)c2ccco2)c2cc3sc(=O)oc3c3ccccc23)cc1 | -36% | ? | -95* | ? | 18µM* | 2%
CC(C)NC(=O)C1CCN(C(=O)N2CCOc3ccc(Cl)cc32)CC1 | . | . | . | ? | -28% | .
Cc1ccc(NC(=O)C(OC(=O)c2ccc(O)cc2)c2ccccc2)cc1Cl (centres undefined) | 5% | 26µM* | -1 | 0% | 1% | 5%
COC(=O)N1CCC2(CC1)CN(c1cccc(-c3ccccc3)c1)C2 | . | . | . | 18µM* | -30% | .
OCCN1CCN(CCCN2c3ccccc3Sc3ccc(Cl)cc32)CC1 | ? | 21µM*! | 0 | 29µM* | 23µM* | ?
COc1cccc(NC(=O)c2ccc3[nH]c(C)cc(=O)c3c2)c1 | . | . | . | ? | -16% | .
CCc1ccc(N2C(=O)CN(Cc3cc(OC)c(OC)c(OC)c3)C2=S)cc1 | ? | -15% | -1 | 23µM* | 16µM* | -72%
CN(CC(=O)Nc1ccccc1Br)C(=O)c1cccc(S(=O)(=O)N2CCc3ccccc32)c1 | . | ? | -19 | ? | ? | 5%
Cc1cc(O)c(C(C)C)cc1NC(=O)Nc1ccc([N+](=O)[O-])cc1 | . | -14% | ? | ? | -14% | -10%
NC(Cc1ccc(C(F)(F)F)cc1)c1csc(NC(=O)Nc2ccccc2Cl)n1 (centres undefined) | . | . | -72* | 21µM* | ? | .
CCN(C[C@H]1N[C@@](CC)(C(=O)OC)[C@H]2C(=O)N(Cc3ccccc3)C(=O)[C@@H]12)S(=O)(=O)c1ccc(OC(F)(F)F)cc1 | ? | -2% | -8 | 16µM* | ? | -13%
CCC(C)(C(=O)NC1CCCC1)N(C)C(=O)c1ccccn1 (centres undefined) | ? | -2% | -2 | -2% | 14% | 9%
O=S(=O)(Nc1cc(Sc2ncn[nH]2)c(O)c2ccccc12)c1ccccc1 | ? | 1µM* | -95* | 2.1µM* | 1.2µM* | 10µM*
Cc1ccc(-c2nnc(N3CCCCC3)c3ccccc23)cc1S(=O)(=O)NCC1CCCO1 (centres undefined) | ? | -2% | -26 | 21µM* | 18µM* | 1%
O=C(Nc1ccccc1N1CCOCC1)c1cc2ccccc2o1 | 8% | -5% | 3 | -26% | 16µM* | -10%
COc1ccc(CN2C(=O)c3cccc4cccc2c34)cc1F | -23% | 21µM* | -6 | -23% | -23% | ?
Cc1cccc(Nc2nc(Nc3cccc(C)c3)nc(N3CCOCC3)n2)c1 | . | . | . | 9.2µM* | 15µM* | .
SMILES | Chronic BCR inh | MCF10A rerep | IL-1B inflam inh | TDP1 cell noCPT | DT40 TDP1 CPT | SW480 rereplic
COc1ccc2[nH]c(=O)c(CN(C(=O)c3cccc(Cl)c3)c3cccc(C)c3)cc2c1 | . | . | . | 18µM* | 16µM* | .
COc1ccccc1CN(C)C(=O)c1cccc(S(=O)(=O)N2CCCc3ccccc32)c1 | -3% | 1% | -29 | 12µM* | ? | 6%
COc1ccc(Oc2c(C(F)(F)F)oc3cc(OCC(=O)O)ccc3c2=O)cc1 | 0% | -1% | -2 | 9% | -4% | -16%
CCN(CC)CCNC(=S)Nc1ccc2nc(N3CCOCC3)cc(C)c2c1 | -4% | 22% | ? | -27% | ? | 8%
CCc1cc(C(=O)NC2CCCN(Cc3ccccc3F)C2)n(C)n1 (centres undefined) | -2% | 1% | 35 | 9.2µM* | 6.5µM* | 2.1µM*
O=C(CSC1=NCCS1)N1N=C(c2cccs2)CC1c1ccc(F)cc1 (centres undefined) | . | . | -66* | ? | ? | .
CCc1noc(C)c1C(=O)Nc1ccc(C(F)(F)F)cc1 | -6% | 1% | 12 | -1% | -12% | 9%
CCOC(=O)c1c(C)[nH]c(C)c1S(=O)(=O)N1CCC(C(=O)NCc2ccc(OC)cc2)CC1 | 0% | . | . | -11% | -6% | .
Cc1ccc(-c2nnc(Nc3ccc(C(N)=O)cc3)c3ccccc23)cc1S(=O)(=O)NCC1CCCO1 (centres undefined) | ? | ? | -12 | ? | ? | -6%
COc1ccc(NC(=O)CSc2nnc(N)s2)cc1 | 0% | -1% | 25 | -5% | -6% | -4%[9.22 µM]
CCc1nc2c(OCc3cccc(Cl)c3)cccn2c1N(C)C(=O)Nc1ccccc1OC | . | . | -19 | 23µM* | 18µM* | .
O=C(NCc1ccccc1Cl)c1ccc(NC(=O)c2nsc3ccccc23)cc1 | . | . | . | 18µM* | 18µM* | .
C[C@@H]1CCC2C(C)(C)C3CC21CC[C@@]3(C)O (some centres undefined) | . | . | . | -4%[9.04 µM] | -2%[9.04 µM] | .
COc1ccc(Oc2ncc3nc(C)c(=O)n(C)c3n2)cc1 | . | . | . | -22% | 1% | .
O=C(c1ccncc1)N(c1ccc2oc3c(c2c1)CCCC3)S(=O)(=O)c1cccc([N+](=O)[O-])c1 | -4% | ? | 6 | ? | -26% | 0%
COc1ccc(S(=O)(=O)N2CCN(CC(=O)Nc3ccc(Cl)c(C(F)(F)F)c3)CC2)cc1 | . | . | . | 8.2µM* | 9.2µM* | .
